# According to PubChem BioAssay AID720598 (Broad Institute, 2013):
# Measured potencies and affinities stand elsewhere. The source made the active and inactive calls.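 How the source made its calls: active means viability drop at all three exposure times, fitted half-maximal dose at most twice the top valid dose; inconclusive means exposure times disagree in their calls; inactive means inactive at every exposure time.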
# Assay: time-course viability loss in HT-29 cells – cell-based, CellTiter-Glo, multiple timepoints, dry powder, HRas target identification project, dose response (AID 720598)
# Settings: HT-29 viability, CellTiter-Glo ATP luminescence, 8-48 h; series mostly up to 35 µM
row,Structure (SMILES),outcome
1,Cc1onc(C(=O)N2CCN(C(c3ccncc3)c3ccncc3)CC2)c1[N+](=O)[O-],inactive
2,CCC(=O)N(c1ccc(OC)c(Cl)c1)C(C(=O)NCCc1ccccc1)c1cccs1 (configuration not stated),inactive
